Among the data in ChEMBL document CHEMBL2218924, “A broad activity screen in support of a chemogenomic map for kinase signalling research and drug discovery” (Biochem J, 2013) are residual activity values, retold here.

Assay [1] concerns the target T1, Dual specificity mitogen-activated protein kinase kinase 6 (Homo sapiens) (UniProt P52564).
T1 sequence (whole entry): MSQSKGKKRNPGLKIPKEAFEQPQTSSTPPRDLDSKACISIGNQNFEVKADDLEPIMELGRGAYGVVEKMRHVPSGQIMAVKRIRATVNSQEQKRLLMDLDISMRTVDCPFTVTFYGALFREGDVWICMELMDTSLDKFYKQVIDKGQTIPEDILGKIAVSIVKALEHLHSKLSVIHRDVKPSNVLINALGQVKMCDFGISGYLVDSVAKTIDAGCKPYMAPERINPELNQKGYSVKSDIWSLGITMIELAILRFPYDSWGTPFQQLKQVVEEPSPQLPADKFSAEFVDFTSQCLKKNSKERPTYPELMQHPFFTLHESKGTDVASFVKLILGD
To be noted: at 1 µM.

The target in assay [2] is T1, Dual specificity mitogen-activated protein kinase kinase 6 (Homo sapiens). To be noted: at 10 µM.
For assay [3], the target named is T2, Dual specificity mitogen-activated protein kinase kinase 7 (Homo sapiens) (UniProt O14733).
T2 sequence (whole entry): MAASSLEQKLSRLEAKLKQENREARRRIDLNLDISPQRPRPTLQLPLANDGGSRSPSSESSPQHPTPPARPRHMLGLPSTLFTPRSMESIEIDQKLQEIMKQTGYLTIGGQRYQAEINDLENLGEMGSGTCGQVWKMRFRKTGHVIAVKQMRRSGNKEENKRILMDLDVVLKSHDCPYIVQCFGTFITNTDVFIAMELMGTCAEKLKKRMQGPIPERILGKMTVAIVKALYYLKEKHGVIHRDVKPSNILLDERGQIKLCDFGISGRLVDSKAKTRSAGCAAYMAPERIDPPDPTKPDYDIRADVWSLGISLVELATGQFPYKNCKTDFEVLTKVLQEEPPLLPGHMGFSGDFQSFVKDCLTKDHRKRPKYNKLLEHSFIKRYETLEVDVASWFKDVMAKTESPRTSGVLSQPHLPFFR
To be noted: at 1 µM.

Assay [4] deals with T2, Dual specificity mitogen-activated protein kinase kinase 7 (Homo sapiens). The settings on record: at 10 µM.
Assay [5] has as its target Myosin light chain kinase, smooth muscle (Homo sapiens) (UniProt Q15746). The settings on record: at 1 µM.
For assay [6] the target is unchanged. The settings on record: at 10 µM.
Assay [7] concerns the target Mitogen-activated protein kinase kinase kinase 9 (Homo sapiens) (UniProt P80192). The settings on record: at 1 µM.
Assay [8] has the same target. The settings on record: at 10 µM.
The target of assay [9] is Serine/threonine-protein kinase MRCK alpha (Homo sapiens) (UniProt Q5VT25). The settings on record: at 1 µM.
The target is the same in assay [10]. The settings on record: at 10 µM.
Assay [11] has as its target Serine/threonine-protein kinase MRCK beta (Homo sapiens) (UniProt Q9Y5S2). The settings on record: at 1 µM.
Assay [12] shares this target. To be noted: at 10 µM.
The target of assay [13] is Ribosomal protein S6 kinase alpha-5 (Homo sapiens) (UniProt O75582). The settings on record: at 1 µM.
The target is the same in assay [14]. To be noted: at 10 µM.
The target in assay [15] is Ribosomal protein S6 kinase alpha-4 (Homo sapiens) (UniProt O75676). To be noted: at 1 µM.
Assay [16] shares this target. The settings on record: at 10 µM.
In assay [17] the target is SRSF protein kinase 3 (Homo sapiens) (UniProt Q9UPE1). To be noted: at 1 µM.
For assay [18] the target is unchanged. To be noted: at 10 µM.
Assay [19] concerns the target T3, Serine/threonine-protein kinase 4 (Homo sapiens) (UniProt Q13043).
T3 sequence (whole entry): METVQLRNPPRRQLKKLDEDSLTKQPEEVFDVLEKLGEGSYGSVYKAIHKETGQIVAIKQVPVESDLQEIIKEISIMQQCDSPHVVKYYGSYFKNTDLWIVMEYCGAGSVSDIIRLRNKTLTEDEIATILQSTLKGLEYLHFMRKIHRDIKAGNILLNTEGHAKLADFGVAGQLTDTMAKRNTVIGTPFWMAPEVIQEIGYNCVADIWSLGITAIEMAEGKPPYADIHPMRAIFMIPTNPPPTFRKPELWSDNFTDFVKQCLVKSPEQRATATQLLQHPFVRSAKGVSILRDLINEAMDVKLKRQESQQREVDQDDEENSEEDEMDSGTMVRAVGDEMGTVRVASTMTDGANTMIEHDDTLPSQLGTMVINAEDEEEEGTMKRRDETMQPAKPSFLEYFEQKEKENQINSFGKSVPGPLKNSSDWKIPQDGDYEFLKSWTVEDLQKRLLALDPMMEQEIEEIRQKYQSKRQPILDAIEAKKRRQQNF
To be noted: at 1 µM.

Assay [20] has as its target T3, Serine/threonine-protein kinase 4 (Homo sapiens). To be noted: at 10 µM.

Sequence of Serine/threonine-protein kinase MRCK alpha (Homo sapiens) (Q5VT25 whole entry): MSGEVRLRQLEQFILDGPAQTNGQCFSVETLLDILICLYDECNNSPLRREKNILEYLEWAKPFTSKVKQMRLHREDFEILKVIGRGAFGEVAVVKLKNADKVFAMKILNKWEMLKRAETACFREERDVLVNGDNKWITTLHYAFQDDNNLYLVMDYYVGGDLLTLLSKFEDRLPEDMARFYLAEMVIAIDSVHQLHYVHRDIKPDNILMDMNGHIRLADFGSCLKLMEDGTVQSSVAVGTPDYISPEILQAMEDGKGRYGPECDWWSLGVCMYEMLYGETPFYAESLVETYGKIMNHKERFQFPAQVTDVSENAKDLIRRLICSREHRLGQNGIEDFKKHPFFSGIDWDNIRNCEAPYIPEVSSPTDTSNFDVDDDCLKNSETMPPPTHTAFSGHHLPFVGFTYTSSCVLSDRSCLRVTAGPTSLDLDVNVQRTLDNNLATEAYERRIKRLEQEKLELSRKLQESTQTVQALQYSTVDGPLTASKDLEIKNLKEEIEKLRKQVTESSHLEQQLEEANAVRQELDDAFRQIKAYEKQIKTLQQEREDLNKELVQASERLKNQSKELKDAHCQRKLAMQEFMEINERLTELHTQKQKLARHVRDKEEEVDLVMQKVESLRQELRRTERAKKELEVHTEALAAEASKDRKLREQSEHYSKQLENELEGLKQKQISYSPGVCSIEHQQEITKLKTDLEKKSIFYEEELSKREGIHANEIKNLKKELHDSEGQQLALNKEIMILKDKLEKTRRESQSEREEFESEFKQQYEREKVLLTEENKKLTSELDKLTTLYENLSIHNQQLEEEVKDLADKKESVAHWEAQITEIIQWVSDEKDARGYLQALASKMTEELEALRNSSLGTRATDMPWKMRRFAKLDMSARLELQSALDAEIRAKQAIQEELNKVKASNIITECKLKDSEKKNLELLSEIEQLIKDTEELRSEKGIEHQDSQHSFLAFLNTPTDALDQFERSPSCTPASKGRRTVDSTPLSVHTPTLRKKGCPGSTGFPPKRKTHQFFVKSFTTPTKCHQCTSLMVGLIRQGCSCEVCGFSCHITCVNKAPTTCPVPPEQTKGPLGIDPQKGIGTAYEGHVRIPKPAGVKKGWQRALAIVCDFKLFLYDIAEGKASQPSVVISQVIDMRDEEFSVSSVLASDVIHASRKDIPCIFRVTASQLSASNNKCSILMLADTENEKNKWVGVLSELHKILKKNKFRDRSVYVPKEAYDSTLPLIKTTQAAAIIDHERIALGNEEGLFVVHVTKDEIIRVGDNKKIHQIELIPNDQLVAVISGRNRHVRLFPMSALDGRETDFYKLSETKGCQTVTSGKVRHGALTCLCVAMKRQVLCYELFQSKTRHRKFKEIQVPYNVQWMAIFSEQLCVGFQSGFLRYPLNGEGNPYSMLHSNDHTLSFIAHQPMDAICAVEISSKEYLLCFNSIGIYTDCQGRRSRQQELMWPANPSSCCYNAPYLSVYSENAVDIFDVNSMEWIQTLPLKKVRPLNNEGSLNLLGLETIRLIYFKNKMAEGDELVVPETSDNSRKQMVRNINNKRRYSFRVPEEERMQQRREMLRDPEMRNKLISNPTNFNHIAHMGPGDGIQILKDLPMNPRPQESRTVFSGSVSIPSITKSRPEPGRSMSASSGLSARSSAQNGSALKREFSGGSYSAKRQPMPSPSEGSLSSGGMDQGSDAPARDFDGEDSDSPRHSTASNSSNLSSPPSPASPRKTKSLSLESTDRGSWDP
Sequence of Myosin light chain kinase, smooth muscle (Homo sapiens) (Q15746 whole entry): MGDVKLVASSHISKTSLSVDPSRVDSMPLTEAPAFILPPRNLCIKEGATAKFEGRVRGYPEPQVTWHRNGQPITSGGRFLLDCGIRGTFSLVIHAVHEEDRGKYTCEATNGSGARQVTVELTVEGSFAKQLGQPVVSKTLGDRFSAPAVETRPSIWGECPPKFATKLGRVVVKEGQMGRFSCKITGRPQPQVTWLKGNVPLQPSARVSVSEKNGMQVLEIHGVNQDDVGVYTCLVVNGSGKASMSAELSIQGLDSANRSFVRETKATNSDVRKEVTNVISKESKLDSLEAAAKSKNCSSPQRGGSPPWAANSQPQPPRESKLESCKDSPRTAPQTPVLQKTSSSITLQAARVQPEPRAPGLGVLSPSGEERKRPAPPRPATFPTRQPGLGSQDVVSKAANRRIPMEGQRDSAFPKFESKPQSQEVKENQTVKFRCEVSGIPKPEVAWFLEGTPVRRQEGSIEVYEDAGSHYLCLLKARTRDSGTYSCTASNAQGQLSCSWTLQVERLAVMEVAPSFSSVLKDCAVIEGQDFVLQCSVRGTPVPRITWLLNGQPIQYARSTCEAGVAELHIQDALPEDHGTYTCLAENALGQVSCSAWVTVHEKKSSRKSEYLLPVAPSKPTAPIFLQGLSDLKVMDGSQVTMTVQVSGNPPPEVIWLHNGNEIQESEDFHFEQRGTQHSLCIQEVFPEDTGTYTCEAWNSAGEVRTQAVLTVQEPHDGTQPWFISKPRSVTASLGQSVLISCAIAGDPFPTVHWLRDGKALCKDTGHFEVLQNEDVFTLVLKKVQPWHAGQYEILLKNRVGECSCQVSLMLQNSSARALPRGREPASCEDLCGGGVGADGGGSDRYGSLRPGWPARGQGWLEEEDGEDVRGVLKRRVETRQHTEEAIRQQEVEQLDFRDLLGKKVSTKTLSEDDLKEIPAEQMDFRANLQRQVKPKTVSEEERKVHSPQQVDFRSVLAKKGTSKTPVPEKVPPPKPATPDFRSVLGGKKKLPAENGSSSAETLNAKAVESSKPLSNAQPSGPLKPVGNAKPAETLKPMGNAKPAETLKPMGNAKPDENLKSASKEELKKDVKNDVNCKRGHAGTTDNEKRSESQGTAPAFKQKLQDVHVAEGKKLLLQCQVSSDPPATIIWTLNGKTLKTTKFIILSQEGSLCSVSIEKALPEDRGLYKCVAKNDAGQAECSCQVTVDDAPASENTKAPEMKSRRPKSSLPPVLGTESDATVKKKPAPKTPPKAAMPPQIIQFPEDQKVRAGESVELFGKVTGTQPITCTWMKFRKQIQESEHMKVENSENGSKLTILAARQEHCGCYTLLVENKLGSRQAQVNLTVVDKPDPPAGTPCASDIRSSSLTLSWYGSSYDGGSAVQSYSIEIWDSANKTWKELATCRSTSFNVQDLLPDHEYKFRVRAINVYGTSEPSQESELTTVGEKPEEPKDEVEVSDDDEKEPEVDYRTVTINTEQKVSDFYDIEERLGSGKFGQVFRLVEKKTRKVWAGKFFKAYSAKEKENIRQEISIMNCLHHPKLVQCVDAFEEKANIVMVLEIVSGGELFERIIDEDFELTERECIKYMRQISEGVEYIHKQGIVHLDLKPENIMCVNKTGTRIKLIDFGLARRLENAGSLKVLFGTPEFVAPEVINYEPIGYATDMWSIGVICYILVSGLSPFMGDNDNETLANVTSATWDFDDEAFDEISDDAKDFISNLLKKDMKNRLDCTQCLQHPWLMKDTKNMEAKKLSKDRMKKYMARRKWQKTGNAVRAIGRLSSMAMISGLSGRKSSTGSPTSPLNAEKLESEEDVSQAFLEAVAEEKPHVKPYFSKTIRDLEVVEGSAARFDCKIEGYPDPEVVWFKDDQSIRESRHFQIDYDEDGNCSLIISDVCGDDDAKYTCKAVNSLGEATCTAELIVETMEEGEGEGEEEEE
Sequence of Ribosomal protein S6 kinase alpha-5 (Homo sapiens) (O75582 whole entry, looked up): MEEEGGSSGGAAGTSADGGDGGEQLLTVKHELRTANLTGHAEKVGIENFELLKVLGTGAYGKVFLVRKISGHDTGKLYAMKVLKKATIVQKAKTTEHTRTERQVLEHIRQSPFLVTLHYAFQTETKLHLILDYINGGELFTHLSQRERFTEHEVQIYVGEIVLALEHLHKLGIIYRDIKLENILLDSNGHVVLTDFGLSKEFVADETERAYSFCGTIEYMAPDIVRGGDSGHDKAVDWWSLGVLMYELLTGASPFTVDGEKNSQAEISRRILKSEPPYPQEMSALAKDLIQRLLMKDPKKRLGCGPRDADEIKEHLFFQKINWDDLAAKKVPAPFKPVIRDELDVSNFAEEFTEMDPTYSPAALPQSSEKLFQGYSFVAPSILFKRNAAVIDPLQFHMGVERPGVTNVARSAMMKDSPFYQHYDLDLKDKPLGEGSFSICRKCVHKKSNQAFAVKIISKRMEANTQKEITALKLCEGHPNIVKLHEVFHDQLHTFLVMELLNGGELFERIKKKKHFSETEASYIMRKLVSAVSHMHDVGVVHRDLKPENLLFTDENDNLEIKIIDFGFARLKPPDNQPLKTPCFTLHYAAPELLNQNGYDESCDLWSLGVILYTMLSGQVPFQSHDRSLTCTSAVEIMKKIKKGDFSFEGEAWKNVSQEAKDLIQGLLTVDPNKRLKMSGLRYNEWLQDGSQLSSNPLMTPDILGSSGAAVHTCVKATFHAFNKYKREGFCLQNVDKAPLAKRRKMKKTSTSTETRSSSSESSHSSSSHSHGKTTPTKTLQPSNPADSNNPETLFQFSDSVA
Sequence of SRSF protein kinase 3 (Homo sapiens) (Q9UPE1 whole entry): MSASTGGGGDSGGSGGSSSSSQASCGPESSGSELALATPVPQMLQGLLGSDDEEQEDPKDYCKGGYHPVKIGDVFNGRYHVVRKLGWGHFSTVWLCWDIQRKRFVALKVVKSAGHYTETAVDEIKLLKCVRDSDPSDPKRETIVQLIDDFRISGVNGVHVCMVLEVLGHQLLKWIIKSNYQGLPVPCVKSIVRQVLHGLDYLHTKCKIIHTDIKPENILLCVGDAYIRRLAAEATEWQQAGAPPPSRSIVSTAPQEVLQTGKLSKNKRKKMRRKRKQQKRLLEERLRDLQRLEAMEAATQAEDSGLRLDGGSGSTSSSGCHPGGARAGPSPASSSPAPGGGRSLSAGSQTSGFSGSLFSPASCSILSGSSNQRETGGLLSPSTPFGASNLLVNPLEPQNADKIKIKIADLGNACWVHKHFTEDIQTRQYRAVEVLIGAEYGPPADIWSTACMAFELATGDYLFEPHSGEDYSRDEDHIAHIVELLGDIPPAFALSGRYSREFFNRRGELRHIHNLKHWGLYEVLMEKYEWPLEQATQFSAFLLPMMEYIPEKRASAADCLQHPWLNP

As for `CO[C@H]1[C@@H](OC)C[C@H](C)[C@@H](OC)C2=CC(=O)C=C(NC(=O)/C(C)=C/C=C/[C@H](OC)[C@@H](OC(N)=O)/C(C)=C/[C@@H]1C)C2=O`, the residual activity in assay [1] was determined as 72%; in assay [2], 99%; in assay [3], 92%; in assay [4], 88%; in assay [5], 98%; in assay [6], 90%. Moreover, the residual activity was 92% in assay [7]; 99% in [8]; 114% in assay [9]; 92% in [10]; 97% in assay [11]; 77% in [12]. In addition, the residual activity in [13] is 115%; in assay [14], 97%; in [15], 92%; in assay [16], 104%; in assay [17], 116%; in assay [18] it was 84%. Also, the residual activity in [19] amounted to 101%; in assay [20] it was 108%.
Consider `N#Cc1cnc2cnc(NCc3cccnc3)cc2c1Nc1ccc(F)c(Cl)c1`, for which the residual activity is 10% in [1]; 7% in [2]; 83% in [3]; 74% in assay [4]; 69% in [5]; 46% in [6]. Also, the residual activity turned out to be 99% in assay [7]; 99% in assay [8]; 14% in [9]; 9% in assay [10]; 5% in [15]; 2% in assay [16]. Also, the residual activity is 119% in assay [17], 99% in [18], 93% in [19] and 91% in assay [20].
On to `Cc1ccc(NC2=CC(=O)c3sc(C)nc3C2=O)cc1`, for which the residual activity in assay [2] was found to be 104%; in [3], 74%; in assay [4], 101%; in assay [5], 101%; in assay [6], 82%; in assay [7], 98%. In addition, the residual activity in assay [8] was 90%; in assay [9], 95%; in [10], 91%; in assay [11], 87%; in assay [12] it was 86%; in assay [13], 106%. The residual activity in assay [14] came to 113%; in [15], 96%; in assay [16], 90%; in assay [17], 101%; in [18], 103%; in [19] it was 72%. Besides, the residual activity in [20] stood at 111%.
For the molecule `O=C1Nc2ccc(Br)cc2/C1=C\c1cc2c([nH]1)CCCC2`, the residual activity is 76% in assay [1]; 84% in assay [2]; 83% in assay [5]; 84% in [6]; 63% in assay [7]; 49% in [8]. The residual activity in assay [9] turned out to be 108%; in assay [10], 110%; in assay [11], 98%; in assay [13] it was 111%; in assay [14], 105%; in assay [16] it was 99%. In addition, the residual activity turned out to be 101% in assay [17], 80% in assay [18], 60% in assay [19] and 75% in assay [20].
As for `CC(C)n1cnc2c(NCc3ccccc3)nc(NCCCO)nc21`, the residual activity in [1] was 94%; in assay [2], 74%; in [3], 91%; in assay [4], 75%; in assay [5], 93%; in [6], 74%. In addition, the residual activity stood at 97% in assay [7]; 73% in assay [8]; 86% in [9]; 83% in assay [10]; 88% in assay [11]; 88% in assay [12]. For the same molecule, the residual activity is 110% in assay [13]; 110% in [14]; 102% in assay [15]; 97% in assay [16]; 106% in assay [17]; 76% in [18]. Besides, the residual activity in [19] and in assay [20] was 102% throughout.
Take `Cc1cc(Nc2nc(-c3ccccc3)nc3ccccc23)n[nH]1`: the residual activity in assay [1] came to 101%; in [2], 71%; in [3] it was 72%; in [4] it was 58%; in [5] it was 55%; in [6], 9%. Further, the residual activity was found to be 4% in assay [7]; 1% in assay [8]; 122% in assay [9]; 110% in assay [10]; 96% in assay [11]; 99% in assay [12]. Besides, the residual activity in assay [13] is 72%; in assay [14], 39%; in assay [15] it was 59%; in assay [16], 14%; in assay [17] it was 46%; in assay [18], 16%. The figures for the residual activity in assay [19] and in assay [20] were 48% and 6%, respectively.
For `Cc1nc2cc3nc(-c4cccs4)cnc3cc2n1C`, the residual activity was determined as 75% in assay [1]; 149% in assay [2]; 109% in [3]; 110% in assay [4]; 82% in [5]; 105% in assay [6]. In addition, the residual activity came to 86% in assay [7]; 44% in assay [8]; 116% in [9]; 102% in [10]; 105% in assay [11]; 100% in assay [12]. Moreover, the residual activity was determined as 129% in [13]; 101% in assay [14]; 101% in assay [15]; 117% in [17]; 88% in assay [18]; 105% in assay [19]. Further, the residual activity in assay [20] was 94%.
